Screen size: about 63,000 compounds; about 1,100 (1.7%) were called active.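 How the source made its calls: active means compounds whose percent cytotoxicity in the single-dose primary screen, scaled between solvent and toxic-drug controls, exceeds 50; inactive means the rest.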 What follows is part of a selection rich in actives, with near analogues and random picks from the rest. Potency and affinity values are given separately.
Experiment: viability loss of HPDE-C7K cells – cell-based, fluorescence, HTS, primary screen (AID 431);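 further: 0% = DMSO solvent wells and 100% = doxorubicin-treated wells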
Conditions: HPDE-C7K KRASV12 cells, Alamar Blue viability, 48 h; at 10 µM; stronger effect = higher value

Row | SMILES | cytotoxicity
1 | N=c1c2c(-c3ccccc3)c(-c3ccccc3)n(Cc3ccco3)c2ncn1CCN1CCOCC1 | 32.6% (inactive)
2 | COc1ccc(N(CC(=O)Nc2cc(Cl)ccc2OC)S(=O)(=O)c2c(C)noc2C)cc1 | 77.1% (active)
3 | CCn1c(COc2ccccc2)nnc1SCC(=O)C(C)(C)C | 16.4% (inactive)
4 | Nc1ncnc2c1ncn2[C@@H]1O[C@H](CO)[C@@H](O)[C@H]1O | -17.3% (inactive)
5 | O=c1c2ccccc2nc(-c2ccccc2)n1CCCn1ccnc1 | -22.7% (inactive)
6 | COc1ccccc1NC(=O)N1CCCC1C(=O)Nc1nnc(C(C)C)s1 (centres undefined) | 4.6% (inactive)
7 | O=C1c2oc3ccc(F)cc3c(=O)c2C(c2ccncc2)N1CCN1CCOCC1 (centres undefined) | -11.5% (inactive)
8 | N#CCCn1c(-c2nonc2NC(=O)c2ccccc2Cl)nc2ccccc21 | 41.9% (inactive)
9 | C=CCNc1nc(N2CCCCC2)c(C#N)c2c1CN(Cc1ccccc1)CC2 | -1.7% (inactive)
10 | CCOc1ccc(-c2[nH]ncc2-c2ccc(OC)c(OC)c2)c(O)c1 | 51.8% (active)
11 | O=c1c2ccccc2nc(SCc2cc(F)cc3c2OCOC3)n1Cc1ccco1 | -5.3% (inactive)
12 | CCC(=O)Nc1c(C#N)c2nc3ccccc3nc2n1-c1ccccc1C | 2.8% (inactive)
13 | O=C(Nc1ncnc2sc3c(c12)CCCCC3)c1ccco1 | 7.3% (inactive)
14 | CC1CCc2nc(NC(=O)CN3CCN(c4ccccc4)CC3)sc2C1 (centres undefined) | -5.6% (inactive)
15 | CCOc1ccc(C2C=C(c3ccc(C)cc3)Nc3nnnn32)cc1 (centres undefined) | -11% (inactive)
16 | COC(=O)c1ccc(-n2nnnc2SCC(=O)N2CCCCC2)cc1 | -30.4% (inactive)
17 | CCOC(=O)c1c(CN2CCCCC2)n(C)c2cc(Br)c(OC)cc12 | 16.9% (inactive)
18 | Cc1cccc(Nc2nc(N)nc(CN3CCN(c4ccccc4)CC3)n2)c1 | -21.7% (inactive)
19 | CC1Cc2ccccc2N1S(=O)(=O)c1ccc2c(c1)n(C)c(=O)c(=O)n2C (centres undefined) | 2.9% (inactive)
20 | Cc1c(C(=O)N2CCCCC2)sc(NC(=O)C2CC2)c1C#N | 2.5% (inactive)
21 | COc1ccc(-c2oc3ncn4nc(COc5ccccc5)nc4c3c2-c2ccc(OC)cc2)cc1 | 57.9% (active)
22 | COc1cccc(C2/C(=C(\O)c3c(C)nc4c(C)cccn34)C(=O)C(=O)N2CCCN(C)C)c1OC (centres undefined) | -1.4% (inactive)
23 | CCOC(=O)c1sc2nc(NC(=O)C3CC3)sc2c1C | 4.4% (inactive)
24 | CCOc1ccc(Nc2c3c(nc4ncnn24)CC(C)CC3)cc1 (centres undefined) | 4.3% (inactive)

Row | SMILES | cytotoxicity
25 | CN(C)c1cccc(C(=O)Nc2cccc(F)c2)c1 | 2.1% (inactive)
26 | Cc1ccc(-c2nnn(CC(=O)N(Cc3cccs3)C(C(=O)NC(C)(C)C)c3ccc(C)o3)n2)o1 (centres undefined) | 21.3% (inactive)
27 | CC(C)(C)C(=O)Cn1c(NCCCO)nc2ccccc21 | -18.5% (inactive)
28 | Cc1ccnc(NC(=O)CCC(=O)N(CC(=O)NC2CCCCC2)c2ccc3c(c2)OCO3)c1 | -7.7% (inactive)
29 | O=C(CN1C(=O)COc2ccccc21)c1ccc(Cl)cc1 | -0.2% (inactive)
30 | COC(=O)c1c(NC(=O)c2ccc(Br)s2)sc2c1CCC2 | 64.4% (active)
31 | Cc1ccc(-c2csc3nc(C)n(-n4c(C)ccc4C)c(=O)c23)o1 | 10.3% (inactive)
32 | C=CS(=O)(=O)c1ccc(Oc2ccc(S(=O)(=O)C=C)cc2)cc1 | 94.8% (active)
33 | CCn1cc(C(=O)NCCc2ccccc2)c(=O)c2cc(F)c(N3CCN(C)CC3)cc21 | 50.5% (active)
34 | CCCCn1c(=O)cc(O)c2ccccc21 | -12.7% (inactive)
35 | O=C(Nc1ccc(-n2cnnn2)cc1)C1CCC1 | -4.6% (inactive)
36 | COCCn1c(SCC(=O)N2CCCCC2)nc2ccccc2c1=O | 4.9% (inactive)
37 | COc1cc(NC(=O)Nc2ccccc2OC)c(OC)cc1NC(=O)CN1CCCCC1 | 48.5% (inactive)
38 | CN(C)/C=C1/Sc2ccccc2C1=O | -18.3% (inactive)
39 | Cc1ccc(S(=O)(=O)N2CCN(S(=O)(=O)N3CCCCC3)CC2)c(C)c1 | 6.6% (inactive)
40 | COC(=O)c1ccccc1NC(=O)CSc1nc(-c2ccco2)cc(C(F)(F)F)n1 | 51.7% (active)
41 | CC1=C(C(=O)Nc2ccccc2)C(c2ccco2)C(C#N)=C(SCc2ccccc2)N1 (centres undefined) | 57.7% (active)
42 | Cc1ccc(S(=O)(=O)c2c(C)nn(C(C)(C)C)c2OC(=O)c2cccs2)cc1 | 5% (inactive)
43 | COc1ccc(-c2nnc(COc3ccc4ccccc4c3)o2)cc1OC | -1.8% (inactive)
44 | CCOC(=O)c1ccccc1NC(=O)CN(c1ccccc1OC)S(C)(=O)=O | -1.1% (inactive)
45 | O=C(O)CCCNS(=O)(=O)c1cccs1 | 8% (inactive)
46 | O=C(/C=C/Nc1cccc(O)c1)c1ccccc1 | 15% (inactive)
47 | Nc1c(C(=O)NC2CCCC2)sc2nc(-c3cccs3)ccc12 | 12.2% (inactive)
48 | CCOC(=O)CSC1=C(C#N)C(c2ccc(C)s2)CC(=O)N1 (centres undefined) | 49.2% (inactive)

Row | SMILES | cytotoxicity
49 | N#Cc1cccc2cnccc12 | -3.3% (inactive)
50 | COC(=O)c1ccc(C(=S)N2CCOCC2)cc1 | -0.4% (inactive)
51 | CCOc1ccc(-c2nnn(CC(=O)NCc3ccco3)n2)cc1 | 0.2% (inactive)
52 | CCC(CC)C(=O)NCCc1cc2c(OC)ccc(OC)c2[nH]c1=O | 7.1% (inactive)
53 | CCCn1c(NC(=O)c2ccc(C)cc2)nc2ccccc21 | -46.1% (inactive)
54 | CCN=C1SC(CC(=O)Nc2sc3c(c2C#N)CCCC3)C(=O)N1CC (centres undefined) | -3.9% (inactive)
55 | CCOc1ccc(C(=O)COC(=O)CC)cc1 | -1.3% (inactive)
56 | COc1ccc(Cl)cc1NC(=O)CN(C(=O)c1ccco1)C1CCCCC1 | 4.7% (inactive)
57 | CC(=O)OCC1OC(n2ccc(=O)[nH]c2=O)C(O)C1O (centres undefined) | 0.8% (inactive)
58 | O=C(Nc1cccc(C(F)(F)F)c1)c1cccnc1N1CCN(CCO)CC1 | -13.4% (inactive)
59 | COC(=O)C1=C(C)NC2=C(C(=O)c3ccccc32)C1c1ccc(-c2ccc(C(=O)O)cc2)o1 (centres undefined) | 62.8% (active)
60 | Cc1cc(O)c(-c2n[nH]c3c2C(c2cccc(O)c2)N(Cc2cccnc2)C3=O)cc1Cl (centres undefined) | 9.3% (inactive)
61 | COc1ccc(Cl)c(Cn2c(NCCCN(C)C)nc3c2c(=O)n(C)c(=O)n3C)c1 | -1.8% (inactive)
62 | COc1cc(C2C3C(=O)N(c4ccc(F)cc4)C(=O)C3ON2c2ccccc2)ccc1O (centres undefined) | -1.5% (inactive)
63 | Cc1ccc(C(=O)NCCNC(=O)CN2CCCC2)cc1 | -4.9% (inactive)
64 | CNc1oc(Cc2cccc3ccccc23)nc1C#N | 14.7% (inactive)
65 | CCn1c(=O)cc(OCC(=O)NC2CCCCC2)c2ccccc21 | -1.2% (inactive)
66 | Cc1ccc(C(=O)CSc2nnc(CNc3nc(-c4ccccc4)cs3)n2C)cc1 | 4.1% (inactive)
67 | CC(NC(=O)Nc1nccs1)(C(F)(F)F)C(F)(F)F | -3.9% (inactive)
68 | O=C(c1c(O)c2ccccc2oc1=O)C1CCC1 | 6.1% (inactive)
69 | c1ccc2oc(SCc3nc4ccccc4s3)nc2c1 | 1.9% (inactive)
70 | O=C(COC(=O)c1c2c(nc3ccccc13)CCCC2)Nc1ccc2c(c1)OCO2 | 53.6% (active)
71 | CCOC(=O)c1cnc(SC2CC(=O)N(c3ccc(OC)c(OC)c3)C2=O)nc1N (centres undefined) | -9.5% (inactive)
72 | Cc1ccc(CNC2=NCCCCC2)n1C | 0.1% (inactive)

Row | SMILES | cytotoxicity
73 | Cc1ccc(C)c(OCC(=O)Nc2ccc3c(c2)OCO3)c1 | -3.1% (inactive)
74 | Cc1onc(-c2ccccc2)c1C(=O)OCC(=O)Nc1ccc2c(c1)OCO2 | 1.3% (inactive)
75 | O=C(Nc1ccc(Br)cc1F)c1ccncc1 | -12.6% (inactive)
76 | O=c1/c(=C\c2cccnc2)sc2nc3ccccc3n12 | -13.6% (inactive)
77 | Fc1ccccc1CSc1nc2ncccc2[nH]1 | -2.9% (inactive)
78 | CC(C)N1CC=C2C(C#N)=C(N)C(C#N)(C#N)C(c3ccccc3)C2C1 (centres undefined) | 27.9% (inactive)
79 | CC1(C)Cc2c(sc3c2c(=N)n(Cc2ccco2)c(=O)n3CC(=O)Nc2ccccc2)CO1 | 8.6% (inactive)
80 | COc1cc(NC(=O)Nc2cccc(Cl)c2)c(OC)cc1NC(=O)CN1CCCCC1 | 89.7% (active)
81 | CCCNS(=O)(=O)c1ccc(CCC(=O)N2CCOCC2)cc1 | 3.7% (inactive)
82 | O=C(NCCc1ccccc1)c1ccnc(/C=N/O)c1 | -14.3% (inactive)
83 | Cc1ccc(C(=O)N(CC(=O)NC2CCCC2)Cc2cccs2)s1 | 5.4% (inactive)
84 | COc1ccc2c(c1)C(=O)CC(c1ccccc1F)O2 (centres undefined) | 7.5% (inactive)
85 | N#Cc1nc(COc2ccccc2F)oc1N1CCCCCC1 | -5.8% (inactive)
86 | COc1ccc2c(c1)c1ncnc(N3CCN(Cc4ccc5c(c4)OCO5)CC3)c1n2C | 43.1% (inactive)
87 | Cc1ccc2c(c1)c1c3n2CCN(C(=O)CN2CCN(C)CC2)C3CCC1 (centres undefined) | 42.5% (inactive)
88 | Cc1csc(NC(=O)c2sc3nc(-c4cccs4)ccc3c2N)n1 | 72.2% (active)
89 | COc1cc(C2C(C(C)=O)=C(O)C(=O)N2CCc2ccc(OC)c(OC)c2)ccc1O (centres undefined) | 1.7% (inactive)
90 | COCCOC(=O)C1=C(C)NC(SCC(=O)NC(C)(C)C)=C(C#N)C1c1ccco1 (centres undefined) | 2.3% (inactive)
91 | O=C(Nc1ccc(C(=O)Oc2ccccc2)c(O)c1)c1ccco1 | -1.3% (inactive)
92 | O=C(COc1ccccc1)Nc1cccc(-c2nnc(-c3ccccc3)o2)c1 | 8.5% (inactive)
93 | O=C(Cn1ncc2c1-c1ccccc1OC2)N(Cc1ccco1)C1CCCCC1 | 2.4% (inactive)
94 | Cn1c(=O)c2c(SCC(=O)N3CCC(Cc4ccccc4)CC3)nc(C3CC3)nc2n(C)c1=O | 4% (inactive)

Source: PubChem BioAssay AID431 (Sanford-Burnham Center for Chemical Genomics, 2006)
